Test results published in PubChem BioAssay (NCI).
This is part of a sample that, as a whole, favours compounds with a hit. Of some 79,000 tested, about 15% had one in any assay. Activity calls are given as the source filed them. Cut-off read from the data, not from the text of the source: active = growth inhibition above about 70%; inactive = the rest.

Columns and labels:
[1] = NCI Yeast Anticancer Drug Screen. Data for the rad52 strain (AID 147);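 note: 0% = growth of vehicle-treated control cultures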; conditions: S. cerevisiae rad52 mutant growth inhibition, stronger effect = higher value
Outline: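 Screen used a yeast mutant impaired in DNA repair. After compound exposure, growth was measured. Values reflect inhibition compared with vehicle-treated cells.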

[2] = NCI Yeast Anticancer Drug Screen. Data for the wt1 strain (AID 149);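 note: 0% = growth of vehicle-treated wt1 cultures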; conditions: S. cerevisiae wt1 strain (SPY 50644) growth inhibition, stronger effect = higher value
Outline: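 The wt1 strain was treated with compounds, and growth was compared with vehicle-treated cultures to give inhibition.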

[3] = NCI Yeast Anticancer Drug Screen. Data for the rad50EPP+ strain (AID 151);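 note: 0% = growth of vehicle-treated control cultures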; conditions: S. cerevisiae rad50 mutant strain, stronger effect = higher value
Outline: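 Exposing the rad50EPP+ strain to each compound, growth was compared with vehicle-only cultures to give inhibition.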

[4] = NCI Yeast Anticancer Drug Screen. Data for the mgt1 strain (AID 153); conditions: S. cerevisiae mgt1 mutant growth inhibition, stronger effect = higher value
Outline: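 Genetically defined yeast (mgt1) treated with compound; inhibition of growth expressed against vehicle-treated controls.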

[5] = NCI Yeast Anticancer Drug Screen. Data for the rad50 strain (AID 155);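 note: 0% = growth of vehicle-only cultures of the same strain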; conditions: S. cerevisiae rad50 strain growth inhibition, stronger effect = higher value
Outline: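 Cells are treated with compound, grown, and their growth is then scored against vehicle-only cultures of the same repair-deficient yeast strain.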

[6] = NCI Yeast Anticancer Drug Screen. Data for the mec2-1 strain (AID 157); conditions: S. cerevisiae mec2-1 strain, stronger effect = higher value
Outline: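 Readout is yeast growth inhibition, normalised to vehicle-treated controls, in the mec2-1 strain exposed to compound.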

[7] = NCI Yeast Anticancer Drug Screen. Data for the sgs1 mgt1 strain (AID 161);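 note: 0% = growth of cultures given vehicle only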; conditions: S. cerevisiae sgs1 mgt1 strain, stronger effect = higher value
Outline: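 Yeast cells carrying a defined DNA-repair defect were exposed to test compounds. Growth inhibition was measured relative to vehicle-treated controls.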

[8] = NCI Yeast Anticancer Drug Screen. Data for the cln2 rad14 strain (AID 165);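 note: 0% = growth equal to vehicle treated cultures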; conditions: S. cerevisiae cln2 rad14 strain, stronger effect = higher value
Outline: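 Relative to vehicle controls, growth inhibition of compound-treated cln2 rad14 yeast was recorded.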

[9] = NCI Yeast Anticancer Drug Screen. Data for the bub3 strain (AID 167); conditions: S. cerevisiae bub3 mutant strain, stronger effect = higher value
Outline: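 Part of a panel of yeast mutants defective in DNA damage repair or cell cycle regulation. Each strain is grown with compound, and inhibition is calculated relative to solvent-treated cultures.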

[10] = NCI Yeast Anticancer Drug Screen. Data for the wt2 strain (AID 169);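 note: 0% = growth of vehicle-treated yeast cultures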; conditions: S. cerevisiae wt2 strain growth inhibition, stronger effect = higher value
Outline: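 Values express reduction in yeast growth under compound treatment, referenced to vehicle-treated cells.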

[11] = NCI Yeast Anticancer Drug Screen. Data for the mlh1 strain (AID 171);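 note: 0% = growth of vehicle-treated control cultures of the same strain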; conditions: S. cerevisiae mlh1 strain growth inhibition, stronger effect = higher value
Outline: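 Steps: expose the defined-mutant yeast strain to compound; expose a parallel culture to vehicle; measure growth; express compound effect as inhibition relative to the vehicle culture.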

[12] = NCI Yeast Anticancer Drug Screen. Data for the mlh1 rad18 strain (AID 175); conditions: S. cerevisiae mlh1 rad18 strain growth inhibition, stronger effect = higher value
Outline: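 Test agents were incubated with a yeast strain of defined genotype (DNA damage repair defect). Inhibition of growth was derived by comparison with vehicle-exposed cultures.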

[13] = NCI Yeast Anticancer Drug Screen. Data for the rad18 strain (AID 177); conditions: S. cerevisiae rad18 mutant growth inhibition, stronger effect = higher value
Outline: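 A genetically defined yeast mutant impaired in DNA damage repair was treated with test compounds, then its growth was measured against cultures receiving vehicle alone.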

[14] = at 5.0 µM (retest, dose inferred, filed as 0.5)
[15] = at 50.0 µM (retest, dose inferred, filed as 5.0)

Measured: growth inhibition

Clc1nc(Cl)nc(Nc2cccc3ccccc23)n1
inactive: [1]; at 1.2 µM 13% | [1]; at 3.7 µM 32% | [1]; at 11.0 µM 64% | [2]; at 1.2 µM 6% | [2]; at 3.7 µM 14% | [2]; at 11.0 µM 36% | [3]; at 1.2 µM 21% | [3]; at 3.7 µM 50% | [3]; at 11.0 µM 49% | [4]; at 1.2 µM 18% | [4]; at 3.7 µM 26% | [4]; at 11.0 µM 54% | [5]; at 1.2 µM 4% | [5]; at 3.7 µM 21% | [5]; [14] 29% | [5]; at 11.0 µM 52% | [6]; at 1.2 µM 23% | [6]; at 3.7 µM 42% | [6]; [14] 10% | [6]; at 11.0 µM 58% | [7]; [14] 19% | [7]; [15] 39% | [8]; [14] 44% | [9]; at 1.2 µM 33% | [9]; at 3.7 µM 45% | [9]; [14] 64% | [10]; at 1.2 µM -12% | [10]; at 3.7 µM 15% | [10]; at 11.0 µM 51% | [11]; at 1.2 µM 27% | [11]; at 3.7 µM 51% | [12]; [14] 69% | [13]; at 1.2 µM 11% | [13]; at 3.7 µM 14% | [13]; at 11.0 µM 50%
active: [1]; at 33.0 µM 93% | [1]; at 100.0 µM 98% | [2]; at 33.0 µM 88% | [2]; at 100.0 µM 98% | [3]; at 33.0 µM 85% | [3]; at 100.0 µM 95% | [4]; at 33.0 µM 95% | [4]; at 100.0 µM 98% | [5]; at 33.0 µM 93% | [5]; [15] 92% | [5]; at 50.0 µM 86.9% | [5]; at 100.0 µM 97% | [6]; at 33.0 µM 97% | [6]; [15] 96% | [6]; at 50.0 µM 90% | [6]; at 100.0 µM 98% | [7]; at 50.0 µM 86.7% | [8]; [15] 95% | [8]; at 50.0 µM 71.4% | [9]; at 11.0 µM 80% | [9]; at 33.0 µM 96% | [9]; [15] 97% | [9]; at 50.0 µM 86.2% | [9]; at 100.0 µM 99% | [10]; at 33.0 µM 93% | [10]; at 100.0 µM 98% | [11]; at 11.0 µM 85% | [11]; at 33.0 µM 97% | [11]; at 100.0 µM 98% | [12]; [15] 94% | [12]; at 50.0 µM 80.3% | [13]; at 33.0 µM 91% | [13]; at 100.0 µM 98%

CC(C)(N=Nc1ccc(Cl)cc1)[N+](=O)[O-]
active: [1]; at 11.0 µM 90% | [1]; at 33.0 µM 97% | [1]; at 100.0 µM 97% | [2]; at 33.0 µM 98% | [2]; at 100.0 µM 98% | [3]; at 33.0 µM 90% | [3]; at 100.0 µM 96% | [4]; at 11.0 µM 79% | [4]; at 33.0 µM 98% | [4]; at 100.0 µM 99% | [5]; at 11.0 µM 93% | [5]; at 33.0 µM 98% | [5]; [15] 98% | [5]; at 50.0 µM 99% | [5]; at 100.0 µM 98%
inactive: [1]; at 1.2 µM 17% | [1]; at 3.7 µM 27% | [2]; at 1.2 µM 10% | [2]; at 3.7 µM 12% | [2]; at 11.0 µM 68% | [3]; at 1.2 µM 13% | [3]; at 3.7 µM 17% | [3]; at 11.0 µM 60% | [4]; at 1.2 µM 12% | [4]; at 3.7 µM 22% | [5]; at 1.2 µM 15% | [5]; at 3.7 µM 35% | [5]; [14] 47% | [6]; at 1.2 µM -1% | [6]; at 3.7 µM 9%
